# Results filed as inconclusive are left out. The source holds several records for some structures; these can differ, active in one and inactive in another. Activity calls are given as the source filed them. How the source made its calls: active means hit-call score of the fitted dose curve at least 0.9, where 1 is the maximum; inconclusive means response in the unintended direction; inactive means score below 0.9.
# Columns and labels:
# [1] = biological target: Peroxisome proliferator-activated receptor gamma (Homo sapiens) (UniProt P37231); test: NVS_NR_hPPARg: NovaScreen (NVS) Nuclear Receptor Binding Assay for human Peroxisome Proliferator-activated Receptor gamma (PPARg) (AID 2283370)
# Peroxisome proliferator-activated receptor gamma (Homo sapiens), sequence (P37231 whole entry, looked up): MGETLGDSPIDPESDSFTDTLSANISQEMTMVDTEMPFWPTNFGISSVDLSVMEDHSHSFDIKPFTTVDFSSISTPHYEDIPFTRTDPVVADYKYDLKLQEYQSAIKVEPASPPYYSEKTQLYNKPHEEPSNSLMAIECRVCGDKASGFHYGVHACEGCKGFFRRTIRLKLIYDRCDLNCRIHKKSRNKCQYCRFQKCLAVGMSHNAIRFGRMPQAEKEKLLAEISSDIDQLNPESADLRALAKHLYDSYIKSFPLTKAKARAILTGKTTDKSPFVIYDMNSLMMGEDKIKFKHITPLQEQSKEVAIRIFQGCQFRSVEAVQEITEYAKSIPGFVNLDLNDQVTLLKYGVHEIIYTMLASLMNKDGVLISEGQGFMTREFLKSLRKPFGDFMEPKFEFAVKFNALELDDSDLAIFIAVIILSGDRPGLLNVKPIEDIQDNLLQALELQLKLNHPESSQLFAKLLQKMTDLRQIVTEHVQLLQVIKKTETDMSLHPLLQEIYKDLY
# Summary of the method: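 Chemicals were tested first in duplicate at 25 uM, then in concentration series if active. Binding to cell-free PPARg protein was measured by fluorescence polarization after 2 h, with loss of signal scored against DMSO.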
# [2] = biological target: human Dopamine Transporter (DAT), SLC6A3 (gene 6531) (UniProt Q01959); test: NVS_TR_hDAT: NovaScreen (NVS) Transporter Assay for human Dopamine Transporter (DAT) (AID 2283374);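 further: activity means loss of bound radioligand signal relative to DMSO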
# human Dopamine Transporter (DAT), SLC6A3 (gene 6531), sequence (Q01959 whole entry, looked up): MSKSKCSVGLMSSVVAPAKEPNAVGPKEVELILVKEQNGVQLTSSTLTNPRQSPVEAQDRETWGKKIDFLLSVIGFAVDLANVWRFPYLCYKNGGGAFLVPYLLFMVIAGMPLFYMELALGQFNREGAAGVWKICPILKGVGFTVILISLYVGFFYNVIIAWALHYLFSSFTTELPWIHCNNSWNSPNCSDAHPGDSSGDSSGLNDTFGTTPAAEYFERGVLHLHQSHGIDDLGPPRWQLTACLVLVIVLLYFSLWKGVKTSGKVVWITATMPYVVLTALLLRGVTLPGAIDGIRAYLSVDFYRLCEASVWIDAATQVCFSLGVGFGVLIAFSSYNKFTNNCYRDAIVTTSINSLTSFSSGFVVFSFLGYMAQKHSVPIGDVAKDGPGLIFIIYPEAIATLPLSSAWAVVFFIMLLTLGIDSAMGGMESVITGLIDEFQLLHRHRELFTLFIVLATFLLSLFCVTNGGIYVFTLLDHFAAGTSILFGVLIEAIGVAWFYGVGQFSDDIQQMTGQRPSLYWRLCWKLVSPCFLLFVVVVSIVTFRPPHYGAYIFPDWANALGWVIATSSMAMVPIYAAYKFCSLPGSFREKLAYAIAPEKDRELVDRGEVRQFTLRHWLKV
# Summary of the method: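 Cell-free radioligand binding to extracted human DAT protein, read 1 h after dosing by filter-based scintillation counting. Loss of specific binding scored against DMSO baseline; primary screen in duplicate at 25 uM, actives then run in concentration series.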
# [3] = biological target: Retinoic acid receptor alpha (Homo sapiens) (UniProt P10276); test: NVS_NR_hRARa_Agonist: NovaScreen (NVS) Nuclear Receptor Binding Assay for human Retinoic Acid Alpha Receptor Agonism (RAR) (AID 2283361)
# Retinoic acid receptor alpha (Homo sapiens), sequence (P10276 whole entry, looked up): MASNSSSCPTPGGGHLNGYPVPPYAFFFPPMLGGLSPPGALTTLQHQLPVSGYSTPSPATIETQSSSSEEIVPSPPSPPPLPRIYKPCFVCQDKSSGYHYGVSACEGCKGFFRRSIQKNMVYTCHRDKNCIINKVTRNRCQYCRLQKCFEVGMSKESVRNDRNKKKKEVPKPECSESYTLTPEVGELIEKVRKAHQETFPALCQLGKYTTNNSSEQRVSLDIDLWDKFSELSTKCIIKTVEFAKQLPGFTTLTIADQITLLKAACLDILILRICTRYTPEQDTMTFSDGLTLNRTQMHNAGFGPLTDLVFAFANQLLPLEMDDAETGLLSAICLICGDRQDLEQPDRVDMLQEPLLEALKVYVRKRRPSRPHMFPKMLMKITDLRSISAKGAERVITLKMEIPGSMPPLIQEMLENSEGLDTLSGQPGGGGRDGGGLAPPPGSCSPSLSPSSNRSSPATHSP
# Summary of the method: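 Cell-free TR-FRET binding read-out with extracted human RARα protein, read 2 h after compound addition. Gain of signal scored against DMSO baseline. Primary screen at a single 25 uM in duplicate; actives then retested in concentration series.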
# [4] = biological target: human Thyroid Receptor Alpha (TRa), THRA (gene 7067) (UniProt P10827); test: NVS_NR_hTRa_Antagonist: NovaScreen (NVS) Nuclear Receptor Binding Assay for human Thyroid Receptor Alpha Antagonism (TRa) (AID 2283362)
# human Thyroid Receptor Alpha (TRa), THRA (gene 7067), sequence (P10827 whole entry, looked up): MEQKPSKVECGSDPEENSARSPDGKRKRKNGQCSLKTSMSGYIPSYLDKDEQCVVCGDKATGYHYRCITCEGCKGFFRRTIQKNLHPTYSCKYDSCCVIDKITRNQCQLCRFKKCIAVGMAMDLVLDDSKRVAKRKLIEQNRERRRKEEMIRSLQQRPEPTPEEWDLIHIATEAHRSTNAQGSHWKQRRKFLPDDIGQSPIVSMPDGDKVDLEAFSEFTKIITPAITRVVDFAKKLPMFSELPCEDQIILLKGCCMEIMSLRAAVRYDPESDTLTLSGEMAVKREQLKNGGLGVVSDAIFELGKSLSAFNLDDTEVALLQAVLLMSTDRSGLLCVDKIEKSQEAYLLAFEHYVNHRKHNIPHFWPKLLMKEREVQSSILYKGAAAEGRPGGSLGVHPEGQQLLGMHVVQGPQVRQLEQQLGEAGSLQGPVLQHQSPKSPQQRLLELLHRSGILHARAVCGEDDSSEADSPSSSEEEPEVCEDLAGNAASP
# Summary of the method: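 Extracted protein, cell-free; 1 h incubation after dosing; AlphaLISA chemiluminescence binding readout. DMSO = baseline/neg ctrl; signal loss = activity. Primary: duplicate, 25 uM; secondary: conc. series on actives.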
# [5] = biological target: Glucocorticoid receptor (Homo sapiens) (UniProt P04150); test: NVS_NR_hGR: NovaScreen (NVS) Nuclear Receptor Binding Assay for human Glucocorticoid Receptor (GR) (AID 2283363)
# Glucocorticoid receptor (Homo sapiens), sequence (P04150 whole entry, looked up): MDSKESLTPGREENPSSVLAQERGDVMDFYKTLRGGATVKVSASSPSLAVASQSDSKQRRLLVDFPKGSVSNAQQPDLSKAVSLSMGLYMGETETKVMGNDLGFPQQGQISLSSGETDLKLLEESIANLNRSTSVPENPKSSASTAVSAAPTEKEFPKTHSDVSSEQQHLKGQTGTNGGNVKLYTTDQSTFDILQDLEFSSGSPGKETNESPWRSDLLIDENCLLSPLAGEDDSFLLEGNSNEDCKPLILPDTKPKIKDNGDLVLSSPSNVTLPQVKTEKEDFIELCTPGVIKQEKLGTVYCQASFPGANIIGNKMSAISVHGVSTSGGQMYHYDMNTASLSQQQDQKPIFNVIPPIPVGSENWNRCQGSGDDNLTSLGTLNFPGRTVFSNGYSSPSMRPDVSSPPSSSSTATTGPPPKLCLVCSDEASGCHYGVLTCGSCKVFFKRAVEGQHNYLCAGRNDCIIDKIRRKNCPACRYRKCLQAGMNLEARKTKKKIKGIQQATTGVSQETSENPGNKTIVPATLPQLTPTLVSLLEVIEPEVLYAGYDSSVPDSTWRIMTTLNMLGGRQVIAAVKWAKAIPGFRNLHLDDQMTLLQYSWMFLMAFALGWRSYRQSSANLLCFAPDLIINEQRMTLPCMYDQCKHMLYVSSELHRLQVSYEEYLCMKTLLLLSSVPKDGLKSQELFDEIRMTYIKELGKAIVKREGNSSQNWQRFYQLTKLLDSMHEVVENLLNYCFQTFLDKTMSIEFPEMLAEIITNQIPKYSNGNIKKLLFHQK
# Summary of the method: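 Cell-free radioligand binding with extracted receptor protein, read by filter-based scintillation counting 16 hours after dosing. Loss of specific signal versus DMSO baseline was scored. Primary screen ran in duplicate at 25 uM; actives were followed up in concentration series.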
# [6] = biological target: rat Androgen Receptor (AR), Ar (gene 24208) (UniProt P15207); test: NVS_NR_rAR: NovaScreen (NVS) Nuclear Receptor Binding Assay for rat Androgen Receptor (AR) (AID 2283366)
# rat Androgen Receptor (AR), Ar (gene 24208), sequence (P15207 whole entry, looked up): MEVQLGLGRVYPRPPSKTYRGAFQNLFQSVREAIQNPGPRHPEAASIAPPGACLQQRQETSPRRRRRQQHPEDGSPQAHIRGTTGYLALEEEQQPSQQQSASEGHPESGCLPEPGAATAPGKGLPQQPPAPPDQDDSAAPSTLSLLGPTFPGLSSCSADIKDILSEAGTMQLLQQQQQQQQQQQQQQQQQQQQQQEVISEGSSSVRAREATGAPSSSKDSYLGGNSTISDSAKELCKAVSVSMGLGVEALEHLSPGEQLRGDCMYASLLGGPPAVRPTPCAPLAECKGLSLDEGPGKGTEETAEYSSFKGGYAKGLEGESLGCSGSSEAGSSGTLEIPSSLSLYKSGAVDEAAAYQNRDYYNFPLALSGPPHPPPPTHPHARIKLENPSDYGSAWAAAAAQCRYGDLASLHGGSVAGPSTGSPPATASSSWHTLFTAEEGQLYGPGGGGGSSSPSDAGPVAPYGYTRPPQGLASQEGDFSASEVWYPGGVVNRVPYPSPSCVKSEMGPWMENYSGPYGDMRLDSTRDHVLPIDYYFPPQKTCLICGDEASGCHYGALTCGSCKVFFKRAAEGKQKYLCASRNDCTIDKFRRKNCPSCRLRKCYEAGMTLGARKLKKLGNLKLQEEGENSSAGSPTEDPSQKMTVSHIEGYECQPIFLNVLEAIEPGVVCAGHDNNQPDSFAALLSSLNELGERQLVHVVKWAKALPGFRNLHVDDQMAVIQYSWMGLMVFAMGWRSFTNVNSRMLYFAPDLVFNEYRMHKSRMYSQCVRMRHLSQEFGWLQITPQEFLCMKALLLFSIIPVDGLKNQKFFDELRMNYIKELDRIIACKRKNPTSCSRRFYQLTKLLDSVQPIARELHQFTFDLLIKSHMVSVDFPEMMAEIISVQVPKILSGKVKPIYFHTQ
# Summary of the method: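 Cell-free radioligand binding on extracts of prostate from testosterone-pretreated rats, read by filter-based scintillation counting 18 h after dosing. Loss of bound signal fitted positively versus DMSO; primary screen in duplicate at 25 uM, actives followed up in concentration series.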
# [7] = biological target: guinea pig Sigma Receptor, Non-selective Binding, SIGMAR1 (gene 100135589) (UniProt Q60492); test: NVS_OR_gSIGMA_NonSelective: NovaScreen (NVS) Nuclear Receptor Binding Assay for guinea pig Sigma Receptor, Non-selective Binding (AID 2283367)
# Method: NVS_OR_gSIGMA_NonSelective is a biochemical, single-readout assay that uses extracted gene-proteins from Guinea pig brain membranes in a tissue-based cell-free assay. Measurements were taken 1 hour after chemical dosing in a 48-well plate.NVS_OR_gSIGMA_NonSelective is one of one assay component(s) measured or calculated from the NVS_OR_gSIGMA_NonSelective assay. It is designed to make measurements of radioligand binding, a form of binding reporter, as detected with scintillation counting signals by Filter-based radiodetection technology.Data from the assay component NVS_OR_gSIGMA_NonSelective was analyzed into 1 assay endpoint. This assay endpoint, NVS_OR_gSIGMA_NonSelective, was analyzed in the positive analysis fitting direction relative to DMSO as the negative control and baseline of activity. Using a type of binding reporter, loss-of-signal activity can be used to understand changes in the binding as they relate to the gene Sigmar1. Furthermore, this assay endpoint can be referred to as a primary readout, because the performed assay has only produced 1 assay endpoint. To generalize the intended target to other relatable targets, this assay endpoint is annotated to the misc protein intended target family, where the subfamily is chaperone. […]
# [8] = biological target: rat Serotonin Transporter (SERT), Slc6a4 (gene 25553) (UniProt P31652); test: NVS_TR_rSERT: NovaScreen (NVS) Transporter Assay for rat Serotonin Transporter (SERT) (AID 2283375)
# rat Serotonin Transporter (SERT), Slc6a4 (gene 25553), sequence (P31652 whole entry, looked up): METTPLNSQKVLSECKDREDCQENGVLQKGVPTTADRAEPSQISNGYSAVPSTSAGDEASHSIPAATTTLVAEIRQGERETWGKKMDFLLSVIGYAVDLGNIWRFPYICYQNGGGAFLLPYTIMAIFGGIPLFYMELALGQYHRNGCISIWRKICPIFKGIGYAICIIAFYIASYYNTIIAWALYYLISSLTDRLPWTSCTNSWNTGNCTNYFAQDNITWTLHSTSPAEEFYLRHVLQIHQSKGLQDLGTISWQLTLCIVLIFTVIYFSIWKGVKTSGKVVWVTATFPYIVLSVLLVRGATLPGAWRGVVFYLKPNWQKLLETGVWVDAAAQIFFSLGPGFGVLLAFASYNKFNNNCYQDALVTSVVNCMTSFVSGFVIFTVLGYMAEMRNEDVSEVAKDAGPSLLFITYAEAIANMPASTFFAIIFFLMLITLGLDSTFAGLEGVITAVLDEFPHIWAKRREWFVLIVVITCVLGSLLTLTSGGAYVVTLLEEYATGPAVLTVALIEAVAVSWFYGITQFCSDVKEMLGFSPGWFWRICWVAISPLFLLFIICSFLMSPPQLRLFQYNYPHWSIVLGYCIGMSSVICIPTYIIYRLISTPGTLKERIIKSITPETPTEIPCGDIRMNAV
# Summary of the method: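 Filtration-based radiodetection quantified loss of specific radioligand binding in rat forebrain membranes after 1 hour of chemical exposure, relative to DMSO. Chemicals were first tested in duplicate at 25 uM.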
# [9] = test system: guinea pig Dopamine Transporter (DAT), gene 100714898; test: NVS_TR_gDAT: NovaScreen (NVS) Transporter Assay for guinea pig Dopamine Transporter (DAT) (AID 2283369);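 further: active compounds lower bound radioligand signal relative to DMSO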
# Summary of the method: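 Scintillation counts of filter-retained radioligand report binding to guinea pig striatal membranes after 2 h. Activity scored as signal loss relative to DMSO, first at 25 uM in duplicate, then in concentration series to 50 uM.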
# [10] = biological target: human Norepinephrine Transporter (NET), SLC6A2 (gene 6530) (UniProt P23975); test: NVS_TR_hNET: NovaScreen (NVS) Transporter Assay for human Norepinephrine Transporter (NET) (AID 2283377);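 further: cell-free membrane protein extracted from CHO cells expressing human NET; displacement of radioligand from human NET seen as loss of scintillation signal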
# human Norepinephrine Transporter (NET), SLC6A2 (gene 6530), sequence (P23975 whole entry, looked up): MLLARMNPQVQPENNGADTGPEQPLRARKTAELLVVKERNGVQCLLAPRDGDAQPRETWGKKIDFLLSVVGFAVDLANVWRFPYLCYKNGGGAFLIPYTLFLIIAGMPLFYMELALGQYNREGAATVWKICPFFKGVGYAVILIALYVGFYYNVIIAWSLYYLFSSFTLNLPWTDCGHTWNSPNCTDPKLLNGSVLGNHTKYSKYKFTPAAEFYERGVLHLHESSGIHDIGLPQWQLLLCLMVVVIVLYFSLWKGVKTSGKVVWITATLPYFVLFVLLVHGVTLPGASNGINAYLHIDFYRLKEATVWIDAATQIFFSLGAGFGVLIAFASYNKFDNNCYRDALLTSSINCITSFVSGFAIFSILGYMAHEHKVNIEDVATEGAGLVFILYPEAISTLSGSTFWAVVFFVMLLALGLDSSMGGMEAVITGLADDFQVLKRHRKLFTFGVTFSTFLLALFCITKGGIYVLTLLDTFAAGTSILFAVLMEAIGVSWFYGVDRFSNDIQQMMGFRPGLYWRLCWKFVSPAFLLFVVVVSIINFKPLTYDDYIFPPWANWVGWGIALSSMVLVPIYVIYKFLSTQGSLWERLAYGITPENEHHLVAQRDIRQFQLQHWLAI
# Method: NVS_TR_hNET is a biochemical, single-readout assay that uses extracted gene-proteins from CHO in a cell-free assay. Measurements were taken 1 hour after chemical dosing in a 96-well plate.NVS_TR_hNET is one of one assay component(s) measured or calculated from the NVS_TR_hNET assay. It is designed to make measurements of radioligand binding, a form of binding reporter, as detected with scintillation counting signals by Filter-based radiodetection technology.Data from the assay component NVS_TR_hNET was analyzed into 1 assay endpoint. This assay endpoint, NVS_TR_hNET, was analyzed in the positive analysis fitting direction relative to DMSO as the negative control and baseline of activity. Using a type of binding reporter, loss-of-signal activity can be used to understand changes in the binding as they relate to the gene SLC6A2. Furthermore, this assay endpoint can be referred to as a primary readout, because the performed assay has only produced 1 assay endpoint. To generalize the intended target to other relatable targets, this assay endpoint is annotated to the transporter intended target family, where the subfamily is neurotransmitter transporter.
# Binding assays used specific radioligands (tritiated, iodinated) with non-radioactive competitive displacement ligands in agonist or antagonist protocols (as indicated) and various reference compounds and inhibitors to titrate specific binding to receptors and transporters. Most enzyme assays (CYPs, kinases, phosphatases, proteases, HDACs) used recombinant protein and specific substrates (fluorescence mostly, some colorimetric and radioactive) and inhibitors, followed by a biochemical separation of substrate and product. All assays for the biochemical HTS were initially run in duplicate at a single concentration (10 uM for CYP450 assays and 25 uM for all others). […] Each assay was run with positive and negative controls, and concurrent controls on every plate. […]
smiles,measurement,setting,value
CC(=O)CCC(C)C,outcome,[1],inactive
same,outcome,[2],inactive
CCc1cc(Cc2cc(CC)c(N)c(CC)c2)cc(CC)c1N,AC50,[1],14.2 µM (active)
same,outcome,[1],inactive
CCN=c1cc2oc3cc(NCC)c(C)cc3c(-c3ccccc3C(=O)OCC)c-2cc1C,AC50,[3],18.1 µM (active)
same,AC50,[4],38.3 µM (active)
same,AC50,[5],9.39 µM (active)
same,AC50,[6],6.57 µM (active)
Cc1cc(C)c(O)c(C(C)(C)C)c1,AC50,[7],16.5 µM (active)
O=C1c2c(O)ccc(Nc3ccc(CCO)cc3)c2C(=O)c2c([N+](=O)[O-])ccc(O)c21,AC50,[5],23.5 µM (active)
C#CC(O)CCC (stereo not drawn),outcome,[6],inactive
CC(C)Nc1ccc(NC(C)C)c2c1C(=O)c1ccccc1C2=O,outcome,[1],inactive
CCN(CC)c1ccc(C=O)cc1,AC50,[8],15.8 µM (active)
Cc1ccc([N+](=O)[O-])c(C)c1,outcome,[1],inactive
CCN=C1C=CC(=C(c2ccc(N(CC)CC)cc2)c2ccc(N(CC)CC)cc2)c2ccccc21,AC50,[4],1.15 µM (active)
same,AC50,[5],0.404 µM (active)
same,AC50,[6],1.05 µM (active)
same,outcome,[1],inactive
CCCCCCCCCCCCCC[P+](CCCC)(CCCC)CCCC,AC50,[3],3.23 µM (active)
same,AC50,[6],3.82 µM (active)
CCCCCCCC/C=C\CCCCCCCC(=O)OCC(O)CO (stereo not drawn),AC50,[6],34.8 µM (active)
same,outcome,[1],inactive
CCCCCCCC/C=C\CCCCCCCC(=O)N(C)CC(=O)O,AC50,[5],4.85 µM (active)
O=C(c1ccccc1)c1ccc(Cl)cc1,AC50,[2],20.2 µM (active)
COCCOCCC[Si](C)(O[Si](C)(C)C)O[Si](C)(C)C,outcome,[1],inactive
CC(C)(C)c1cc(Cc2cc(C(C)(C)C)c(O)c(C(C)(C)C)c2)cc(C(C)(C)C)c1O,outcome,[1],inactive
CCCCCCCCn1sc(Cl)c(Cl)c1=O,outcome,[1],inactive
CSc1ccc(O)cc1C,AC50,[9],19.4 µM (active)
same,AC50,[2],33.9 µM (active)
same,outcome,[8],inactive
same,AC50,[10],36.4 µM (active)
CCN(CC)c1ccc(N=Nc2ccccc2)cc1,outcome,[9],inactive
same,outcome,[2],inactive
same,AC50,[8],3.36 µM (active)
CCOC(OCC)OCC,outcome,[1],inactive
CCN(CC)c1ccc2c(c1)Oc1cc(N(CC)CC)ccc1C21OC(=O)c2ccccc21,outcome,[9],inactive
same,AC50,[8],8.16 µM (active)
O=C1c2ccccc2C(=O)c2c(Cl)cccc21,outcome,[6],inactive
Cc1cc(O)c(C(C)(C)C)cc1C(C)(C)C,AC50,[2],23.7 µM (active)
same,AC50,[10],16.5 µM (active)
CCCCCCCCCCCCC[N+](C)(C)Cc1ccccc1,AC50,[3],13.4 µM (active)
same,outcome,[5],inactive
same,outcome,[1],inactive
CCN(CC)c1ccc(C=O)c(O)c1,AC50,[6],25 µM (active)
same,AC50,[9],15 µM (active)
same,AC50,[10],25 µM (active)
CCn1c2ccccc2c2ccccc21,outcome,[2],inactive
O=C1C=CC(=O)N1c1ccc(Cc2ccc(N3C(=O)C=CC3=O)cc2)cc1,AC50,[9],11.3 µM (active)
same,outcome,[2],inactive
C[C@]12CC[C@H]3C(=CCc4cc(O)ccc43)[C@@H]1CCC2=O,AC50,[9],1.16 µM (active)
same,AC50,[2],4.59 µM (active)
same,AC50,[8],15.6 µM (active)
Cc1ccc(S(=O)(=O)C(I)I)cc1,AC50,[9],15.6 µM (active)
CCCCCCCCCc1ccc(OCCO)cc1,outcome,[1],inactive
c1ccc(C[P+](c2ccccc2)(c2ccccc2)c2ccccc2)cc1,AC50,[7],4.57 µM (active)
same,AC50,[9],15.1 µM (active)
same,AC50,[2],16.7 µM (active)
same,AC50,[8],3.33 µM (active)

# Source: PubChem BioAssay (EPA / NIEHS)
